Holding throughout (assay): DAPPL (digital affinity profiling via proximity ligation, sequencing); 10 mM Tris-HCl pH 7.5, 50 mM NaCl, 1 mM DTT, 4% glycerol, room temperature, 30 min; GST-TFs on glutathione beads, 16-mer random dsDNA library, 0.1% formaldehyde crosslink after washing; high values mean tight binding
The target of one assay is T1, FEV (Homo sapiens, UniProt Q99581 1-238).
T1 sequence: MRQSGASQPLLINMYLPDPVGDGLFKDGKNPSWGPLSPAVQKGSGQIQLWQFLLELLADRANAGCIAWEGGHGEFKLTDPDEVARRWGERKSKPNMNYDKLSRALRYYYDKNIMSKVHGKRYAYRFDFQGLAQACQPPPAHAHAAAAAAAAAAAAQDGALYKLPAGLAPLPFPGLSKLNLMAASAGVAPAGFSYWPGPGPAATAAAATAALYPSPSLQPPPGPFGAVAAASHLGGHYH
To be noted: protein: recombinant; tags: N-terminal GST; dsDNA, one strand shown. The method, boiled down: (§1)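 Beads coated with glutathione captured GST-fused human transcription factors that had been expressed in yeast, and the factors were then given DNA barcodes and pooled with a tag-only sample. The pools were incubated with 200 nmole of a random double-stranded 16-mer DNA library in Tris/NaCl/DTT/glycerol buffer for 30 min at room temperature, washed, crosslinked with 0.1% formaldehyde and proximity-ligated with BsaI/T4 ligase at 37 °C for 1 h. PCR amplification and Illumina NextSeq500 sequencing came last. Binding signal is each hexamer's read frequency for a factor divided by its frequency for the tag-only sample.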

Another assay deals with ETV5 (Homo sapiens, UniProt P41161 1-510). To be noted: protein: recombinant; tags: N-terminal GST; dsDNA, one strand shown. The method, boiled down:
as §1

A further assay deals with HSF1 (Homo sapiens, UniProt Q00613 1-529). To be noted: protein: recombinant; tags: N-terminal GST; chain copies: 3; dsDNA, one strand shown. Put shortly: as §1
In the next assay the target is T2, SPIC (Homo sapiens, UniProt Q8N5J4 1-248).
T2 sequence: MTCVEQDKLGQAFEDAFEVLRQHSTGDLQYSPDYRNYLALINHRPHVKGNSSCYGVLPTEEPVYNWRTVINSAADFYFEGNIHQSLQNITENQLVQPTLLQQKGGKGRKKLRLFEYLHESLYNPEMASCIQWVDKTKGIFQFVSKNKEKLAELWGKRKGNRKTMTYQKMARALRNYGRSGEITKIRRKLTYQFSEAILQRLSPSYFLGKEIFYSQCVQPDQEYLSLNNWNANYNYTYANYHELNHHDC
To be noted: protein: recombinant; tags: N-terminal GST; dsDNA, one strand shown. The method, boiled down: as §1

For a further assay, the target named is ELF4 (Homo sapiens, UniProt Q99607 1-663). To be noted: protein: recombinant; tags: N-terminal GST; dsDNA, one strand shown. The method, boiled down:
as §1

For a further assay, the target named is T3, ELK4 (Homo sapiens, UniProt P28324-2 1-405).
T3 sequence: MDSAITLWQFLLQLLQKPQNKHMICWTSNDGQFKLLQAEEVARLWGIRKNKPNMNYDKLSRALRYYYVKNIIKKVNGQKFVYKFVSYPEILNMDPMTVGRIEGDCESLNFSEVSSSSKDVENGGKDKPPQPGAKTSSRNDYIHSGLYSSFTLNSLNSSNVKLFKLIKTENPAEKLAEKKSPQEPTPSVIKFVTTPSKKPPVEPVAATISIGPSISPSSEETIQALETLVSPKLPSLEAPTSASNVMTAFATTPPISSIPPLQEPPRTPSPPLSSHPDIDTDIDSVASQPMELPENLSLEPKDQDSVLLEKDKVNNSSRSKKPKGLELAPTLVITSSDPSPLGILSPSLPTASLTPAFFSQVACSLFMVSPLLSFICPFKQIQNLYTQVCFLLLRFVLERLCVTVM
To be noted: protein: recombinant; tags: N-terminal GST; dsDNA, one strand shown. The method, boiled down: as §1

A further assay addresses T4, ETV2 (Homo sapiens, UniProt O00321 1-342).
T4 sequence: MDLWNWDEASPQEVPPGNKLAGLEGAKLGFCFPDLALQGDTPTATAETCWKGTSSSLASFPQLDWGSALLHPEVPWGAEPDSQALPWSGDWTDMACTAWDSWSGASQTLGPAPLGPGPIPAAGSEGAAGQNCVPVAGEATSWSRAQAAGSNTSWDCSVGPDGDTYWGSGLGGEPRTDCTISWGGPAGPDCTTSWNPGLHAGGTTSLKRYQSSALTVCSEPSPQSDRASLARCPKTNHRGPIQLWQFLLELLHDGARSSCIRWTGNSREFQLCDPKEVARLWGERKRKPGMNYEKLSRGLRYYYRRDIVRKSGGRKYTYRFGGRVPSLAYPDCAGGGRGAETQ
To be noted: protein: recombinant; tags: N-terminal GST; dsDNA, one strand shown. Put shortly:
as §1

The target in a further assay is T5, ELF3 (Homo sapiens, UniProt P78545 1-371).
T5 sequence: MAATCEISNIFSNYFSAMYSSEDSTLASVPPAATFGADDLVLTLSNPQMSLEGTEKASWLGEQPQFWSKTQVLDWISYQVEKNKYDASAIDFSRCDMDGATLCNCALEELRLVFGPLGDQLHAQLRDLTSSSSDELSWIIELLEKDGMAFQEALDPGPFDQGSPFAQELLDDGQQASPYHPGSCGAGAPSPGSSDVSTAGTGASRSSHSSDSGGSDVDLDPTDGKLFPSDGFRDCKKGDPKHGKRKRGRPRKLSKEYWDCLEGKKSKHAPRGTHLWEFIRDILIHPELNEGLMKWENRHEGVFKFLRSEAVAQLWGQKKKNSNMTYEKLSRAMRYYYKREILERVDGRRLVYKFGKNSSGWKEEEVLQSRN
To be noted: protein: recombinant; tags: N-terminal GST; dsDNA, one strand shown. Put shortly:
as §1

The next assay has as its target CRX (Homo sapiens, UniProt O43186 1-299). To be noted: protein: recombinant; tags: N-terminal GST; dsDNA, one strand shown. Put shortly:
as §1

The next assay concerns the target ETV1 (Homo sapiens, UniProt P50549 1-477). To be noted: protein: recombinant; tags: N-terminal GST; dsDNA, one strand shown. The method, boiled down:
as §1

For a further assay, the target named is T6, ERF (Homo sapiens, UniProt P50548 1-548).
T6 sequence: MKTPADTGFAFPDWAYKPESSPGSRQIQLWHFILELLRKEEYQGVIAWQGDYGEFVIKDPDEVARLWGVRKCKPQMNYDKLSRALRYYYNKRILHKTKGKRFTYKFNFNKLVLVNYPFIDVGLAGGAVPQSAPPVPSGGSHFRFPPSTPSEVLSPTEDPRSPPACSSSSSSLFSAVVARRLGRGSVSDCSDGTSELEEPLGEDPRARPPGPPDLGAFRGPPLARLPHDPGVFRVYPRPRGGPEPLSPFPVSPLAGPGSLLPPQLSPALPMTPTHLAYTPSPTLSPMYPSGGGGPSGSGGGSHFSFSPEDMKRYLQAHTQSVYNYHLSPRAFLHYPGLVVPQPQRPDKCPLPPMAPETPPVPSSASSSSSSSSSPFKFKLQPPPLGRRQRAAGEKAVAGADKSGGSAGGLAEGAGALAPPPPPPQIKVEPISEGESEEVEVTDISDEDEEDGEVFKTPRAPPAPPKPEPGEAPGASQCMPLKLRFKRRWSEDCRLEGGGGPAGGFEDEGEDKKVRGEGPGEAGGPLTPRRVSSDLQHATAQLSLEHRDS
To be noted: protein: recombinant; tags: N-terminal GST; dsDNA, one strand shown. Put shortly: as §1

The target in a further assay is T7, ETV3L (Homo sapiens, UniProt Q6ZN32 1-361).
T7 sequence: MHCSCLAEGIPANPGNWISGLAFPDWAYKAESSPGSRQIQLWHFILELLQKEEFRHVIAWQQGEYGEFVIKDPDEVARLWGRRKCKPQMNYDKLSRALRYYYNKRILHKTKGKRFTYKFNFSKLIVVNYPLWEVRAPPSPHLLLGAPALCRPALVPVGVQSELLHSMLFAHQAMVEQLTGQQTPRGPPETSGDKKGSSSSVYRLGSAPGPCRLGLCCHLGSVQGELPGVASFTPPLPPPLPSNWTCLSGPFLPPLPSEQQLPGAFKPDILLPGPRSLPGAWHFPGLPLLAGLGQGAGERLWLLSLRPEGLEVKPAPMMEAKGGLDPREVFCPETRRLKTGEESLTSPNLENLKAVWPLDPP
To be noted: protein: recombinant; tags: N-terminal GST; dsDNA, one strand shown. Put shortly:
as §1

Another assay addresses T8, ETS2 (Homo sapiens, UniProt P15036 1-469).
T8 sequence: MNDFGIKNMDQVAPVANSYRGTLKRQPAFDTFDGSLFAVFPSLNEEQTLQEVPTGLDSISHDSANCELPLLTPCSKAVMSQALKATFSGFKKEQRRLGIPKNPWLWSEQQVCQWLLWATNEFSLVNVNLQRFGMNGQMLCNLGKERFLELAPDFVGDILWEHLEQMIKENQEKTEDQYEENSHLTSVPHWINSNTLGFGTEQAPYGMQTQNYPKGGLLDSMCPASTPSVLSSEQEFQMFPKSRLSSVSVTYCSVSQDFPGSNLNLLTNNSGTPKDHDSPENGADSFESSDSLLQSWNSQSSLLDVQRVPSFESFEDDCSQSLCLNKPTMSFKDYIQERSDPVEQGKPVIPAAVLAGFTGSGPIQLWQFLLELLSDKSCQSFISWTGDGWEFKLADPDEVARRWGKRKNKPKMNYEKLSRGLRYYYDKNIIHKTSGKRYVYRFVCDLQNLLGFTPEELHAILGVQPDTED
To be noted: protein: recombinant; tags: N-terminal GST; dsDNA, one strand shown. The method, boiled down: as §1

A further assay deals with T9, SPDEF (Homo sapiens, UniProt O95238 1-335).
T9 sequence: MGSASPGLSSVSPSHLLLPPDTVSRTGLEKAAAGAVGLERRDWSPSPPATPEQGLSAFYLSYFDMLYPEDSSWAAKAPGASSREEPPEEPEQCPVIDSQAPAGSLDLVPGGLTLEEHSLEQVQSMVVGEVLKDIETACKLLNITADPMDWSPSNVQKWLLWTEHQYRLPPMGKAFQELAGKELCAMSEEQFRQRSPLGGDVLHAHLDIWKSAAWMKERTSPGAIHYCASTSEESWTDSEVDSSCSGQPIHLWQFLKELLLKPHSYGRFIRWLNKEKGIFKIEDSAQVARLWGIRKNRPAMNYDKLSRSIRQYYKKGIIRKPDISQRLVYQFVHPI
To be noted: protein: recombinant; tags: N-terminal GST; dsDNA, one strand shown. The method, boiled down:
as §1

For a further assay, the target named is T10, ETV7 (Homo sapiens, UniProt Q9Y603 1-341).
T10 sequence: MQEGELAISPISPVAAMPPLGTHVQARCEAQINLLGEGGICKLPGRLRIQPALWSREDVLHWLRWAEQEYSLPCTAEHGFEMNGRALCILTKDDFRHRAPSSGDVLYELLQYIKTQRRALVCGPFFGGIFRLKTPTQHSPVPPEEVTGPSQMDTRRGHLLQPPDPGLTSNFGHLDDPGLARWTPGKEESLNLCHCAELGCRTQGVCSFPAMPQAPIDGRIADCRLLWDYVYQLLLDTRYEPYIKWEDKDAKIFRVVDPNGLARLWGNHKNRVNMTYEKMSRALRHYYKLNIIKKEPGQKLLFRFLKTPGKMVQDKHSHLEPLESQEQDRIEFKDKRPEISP
To be noted: protein: recombinant; tags: N-terminal GST; dsDNA, one strand shown. The method, boiled down:
as §1

In the next assay the target is T11, ELF5 (Homo sapiens, UniProt Q9UKW6-2 1-255).
T11 sequence: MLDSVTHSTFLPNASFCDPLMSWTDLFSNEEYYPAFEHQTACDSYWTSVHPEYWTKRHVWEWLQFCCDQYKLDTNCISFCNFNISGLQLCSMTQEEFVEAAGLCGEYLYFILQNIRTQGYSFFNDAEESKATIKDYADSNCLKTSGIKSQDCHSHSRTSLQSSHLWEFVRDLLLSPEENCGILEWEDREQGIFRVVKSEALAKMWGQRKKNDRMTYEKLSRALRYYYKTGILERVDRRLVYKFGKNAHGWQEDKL
To be noted: protein: recombinant; tags: N-terminal GST; dsDNA, one strand shown. Put shortly:
as §1

In a further assay the target is T12, ETV3 (Homo sapiens, UniProt P41162-2 1-143).
T12 sequence: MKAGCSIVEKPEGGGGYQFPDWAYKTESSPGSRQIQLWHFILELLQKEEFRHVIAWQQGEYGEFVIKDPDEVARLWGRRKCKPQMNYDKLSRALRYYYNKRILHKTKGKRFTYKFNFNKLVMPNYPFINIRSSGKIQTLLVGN
To be noted: protein: recombinant; tags: N-terminal GST; dsDNA, one strand shown. The method, boiled down:
as §1

Another assay deals with ETV6 (Homo sapiens, UniProt P41212 1-452). To be noted: protein: recombinant; tags: N-terminal GST; dsDNA, one strand shown. Put shortly:
as §1

Sequence of ETV6 (P41212 whole entry): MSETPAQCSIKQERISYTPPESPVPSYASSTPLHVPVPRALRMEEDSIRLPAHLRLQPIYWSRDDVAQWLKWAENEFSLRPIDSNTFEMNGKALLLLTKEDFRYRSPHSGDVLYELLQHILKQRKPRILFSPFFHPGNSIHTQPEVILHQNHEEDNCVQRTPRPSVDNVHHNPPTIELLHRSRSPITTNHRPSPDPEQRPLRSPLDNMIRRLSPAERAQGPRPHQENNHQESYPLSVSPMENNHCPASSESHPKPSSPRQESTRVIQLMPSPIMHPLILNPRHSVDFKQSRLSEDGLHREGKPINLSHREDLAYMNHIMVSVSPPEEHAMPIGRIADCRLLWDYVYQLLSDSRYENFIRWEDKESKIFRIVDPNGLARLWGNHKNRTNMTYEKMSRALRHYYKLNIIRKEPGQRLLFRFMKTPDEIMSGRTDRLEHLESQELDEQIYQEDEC
Sequence of ELF4 (Q99607 whole entry): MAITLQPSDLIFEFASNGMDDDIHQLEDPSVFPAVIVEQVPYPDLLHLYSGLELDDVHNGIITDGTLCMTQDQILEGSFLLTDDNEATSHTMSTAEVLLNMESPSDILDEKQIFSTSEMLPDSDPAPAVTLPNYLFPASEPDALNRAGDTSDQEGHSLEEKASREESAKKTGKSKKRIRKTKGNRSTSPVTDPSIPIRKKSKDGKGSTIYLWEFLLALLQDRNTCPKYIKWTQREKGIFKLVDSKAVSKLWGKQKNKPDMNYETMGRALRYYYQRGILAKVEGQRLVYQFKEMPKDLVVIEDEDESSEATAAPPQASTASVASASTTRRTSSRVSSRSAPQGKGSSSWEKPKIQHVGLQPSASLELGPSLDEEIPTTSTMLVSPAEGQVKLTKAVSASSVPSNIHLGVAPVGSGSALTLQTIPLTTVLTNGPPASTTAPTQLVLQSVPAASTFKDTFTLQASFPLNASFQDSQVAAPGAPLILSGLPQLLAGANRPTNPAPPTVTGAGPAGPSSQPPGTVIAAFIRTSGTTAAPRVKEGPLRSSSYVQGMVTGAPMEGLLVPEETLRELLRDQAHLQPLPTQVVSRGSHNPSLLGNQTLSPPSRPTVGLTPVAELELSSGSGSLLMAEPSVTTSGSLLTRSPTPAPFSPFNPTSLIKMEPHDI
Sequence of ETV1 (P50549 whole entry): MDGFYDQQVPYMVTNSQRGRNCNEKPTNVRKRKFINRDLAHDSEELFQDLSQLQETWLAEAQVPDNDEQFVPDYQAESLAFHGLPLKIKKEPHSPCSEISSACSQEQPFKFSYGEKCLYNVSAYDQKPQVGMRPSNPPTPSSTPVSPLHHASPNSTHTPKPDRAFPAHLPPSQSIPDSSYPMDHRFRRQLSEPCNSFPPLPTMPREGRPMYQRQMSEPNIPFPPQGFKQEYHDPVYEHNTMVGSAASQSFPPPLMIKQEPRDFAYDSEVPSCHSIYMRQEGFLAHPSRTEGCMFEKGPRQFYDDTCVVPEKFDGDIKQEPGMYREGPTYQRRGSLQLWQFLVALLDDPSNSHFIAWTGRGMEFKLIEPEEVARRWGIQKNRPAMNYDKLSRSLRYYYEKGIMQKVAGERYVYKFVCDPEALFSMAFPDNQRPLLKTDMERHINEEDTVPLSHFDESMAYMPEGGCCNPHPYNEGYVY
Sequence of HSF1 (Q00613 whole entry): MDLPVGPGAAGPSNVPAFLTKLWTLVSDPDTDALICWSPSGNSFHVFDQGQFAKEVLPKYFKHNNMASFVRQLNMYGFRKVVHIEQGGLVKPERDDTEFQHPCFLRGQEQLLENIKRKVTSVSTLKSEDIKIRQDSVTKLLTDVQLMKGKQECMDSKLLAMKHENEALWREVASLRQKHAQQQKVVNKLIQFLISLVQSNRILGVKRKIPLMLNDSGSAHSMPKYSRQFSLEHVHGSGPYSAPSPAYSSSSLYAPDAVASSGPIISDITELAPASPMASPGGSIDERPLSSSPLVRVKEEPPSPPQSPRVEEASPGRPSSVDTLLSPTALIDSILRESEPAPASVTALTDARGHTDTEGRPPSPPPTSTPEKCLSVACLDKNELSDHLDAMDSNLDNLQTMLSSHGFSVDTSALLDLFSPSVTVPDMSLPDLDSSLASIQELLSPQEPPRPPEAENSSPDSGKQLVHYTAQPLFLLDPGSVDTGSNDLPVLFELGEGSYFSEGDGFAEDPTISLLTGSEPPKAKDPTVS
Sequence of CRX (O43186 whole entry): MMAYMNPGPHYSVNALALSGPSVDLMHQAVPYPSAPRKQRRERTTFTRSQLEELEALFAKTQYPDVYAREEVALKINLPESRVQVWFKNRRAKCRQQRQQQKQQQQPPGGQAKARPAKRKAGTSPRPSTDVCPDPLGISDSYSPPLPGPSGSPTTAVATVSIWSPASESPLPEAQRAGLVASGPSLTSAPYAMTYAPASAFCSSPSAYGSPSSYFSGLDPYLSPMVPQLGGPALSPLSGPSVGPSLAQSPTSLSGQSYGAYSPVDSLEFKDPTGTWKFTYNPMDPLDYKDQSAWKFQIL
Sequence of ETV5 (P41161 whole entry): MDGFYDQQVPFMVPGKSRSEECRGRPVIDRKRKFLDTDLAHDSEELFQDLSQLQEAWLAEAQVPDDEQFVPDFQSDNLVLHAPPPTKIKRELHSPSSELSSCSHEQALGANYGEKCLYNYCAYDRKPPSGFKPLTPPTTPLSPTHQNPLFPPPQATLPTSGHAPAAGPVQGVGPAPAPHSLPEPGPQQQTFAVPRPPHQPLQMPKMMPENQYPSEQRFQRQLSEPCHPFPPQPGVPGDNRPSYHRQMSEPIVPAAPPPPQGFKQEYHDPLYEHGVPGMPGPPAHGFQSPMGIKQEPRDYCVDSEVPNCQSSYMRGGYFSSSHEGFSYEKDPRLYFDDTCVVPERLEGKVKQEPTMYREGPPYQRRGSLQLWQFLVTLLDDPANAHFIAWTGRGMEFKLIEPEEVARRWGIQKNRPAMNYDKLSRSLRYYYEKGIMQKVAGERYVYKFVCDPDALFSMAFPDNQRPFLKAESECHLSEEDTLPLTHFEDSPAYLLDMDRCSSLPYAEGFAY

With GATTCA, the binding signal with FEV was 1.08 fold enrichment (6-mer frequency, TF over GST control); with ETV5, 1.08 fold enrichment (6-mer frequency, TF over GST control); with HSF1, 1.13 fold enrichment (6-mer frequency, TF over GST control); with SPIC it was 1.14 fold enrichment (6-mer frequency, TF over GST control); with ELF4, 1.15 fold enrichment (6-mer frequency, TF over GST control); in the assay with ELK4, 1.24 fold enrichment (6-mer frequency, TF over GST control). The binding signal was 1.08 fold enrichment (6-mer frequency, TF over GST control) with ETV2; 1.26 fold enrichment (6-mer frequency, TF over GST control) with ELF3; 1.13 fold enrichment (6-mer frequency, TF over GST control) with CRX; 1.15 fold enrichment (6-mer frequency, TF over GST control) with ETV1; 1.06 fold enrichment (6-mer frequency, TF over GST control) with ERF; 1.19 fold enrichment (6-mer frequency, TF over GST control) with ETV3L. The binding signal with ETS2 is 1.18 fold enrichment (6-mer frequency, TF over GST control); in the assay with SPDEF it was 1.12 fold enrichment (6-mer frequency, TF over GST control); with ETV7 it was 1.09 fold enrichment (6-mer frequency, TF over GST control); with ELF5, 1.05 fold enrichment (6-mer frequency, TF over GST control); with ETV3 it was 1.2 fold enrichment (6-mer frequency, TF over GST control); with ETV6, 1.13 fold enrichment (6-mer frequency, TF over GST control).
